PubChem BioAssay (NCI)
The panel holds about 83,000 compounds, 20% with a hit somewhere; the sample as a whole holds those more often.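 Cells were grown in 96-well plates and exposed to the test compound at a single concentration for 48 hours; results are reported as percent growth, with values below 10 considered active.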 Activity calls are given as the source filed them.

Legend:
Test in all cases: NCI-60 one-dose screen, 48 h (100 = growth as untreated, 0 = no growth, -100 = all killed)
[1] = tested on: RPMI-8226 leukemia; details: 10 µM unless noted
[2] = tested on: OVCAR-8 ovarian; details: 10 µM unless noted
[3] = tested on: OVCAR-5 ovarian; details: 10 µM unless noted
[4] = tested on: OVCAR-4 ovarian; details: 10 µM unless noted
[5] = tested on: SK-OV-3 ovarian; details: 10 µM unless noted
[6] = tested on: OVCAR-3 ovarian; details: 10 µM unless noted
[7] = tested on: HS 578T breast; details: 10 µM
[8] = tested on: NCI/ADR-RES ovarian; details: 10 µM unless noted
[9] = tested on: T-47D breast; details: 10 µM unless noted
[10] = tested on: BT-549 breast; details: 10 µM unless noted
[11] = tested on: MDA-MB-435 melanoma; details: 10 µM unless noted
[12] = tested on: SW-620 colon; details: 10 µM unless noted
[13] = tested on: MCF7 breast; details: 10 µM unless noted
[14] = tested on: HCT-116 colon; details: 10 µM unless noted
[15] = tested on: HCC-2998 colon; details: 10 µM unless noted
[16] = tested on: KM12 colon; details: 10 µM unless noted
[17] = tested on: IGROV1 ovarian; details: 10 µM unless noted

Measured: growth

ClCc1cccc(CSc2ncnc3c2ncn3Cc2cccc(CCl)c2)c1
active: [1] -10.6% | [2] -16.4% | [4] 8.74% | [8] -6.49% | [9] -64.7% | [10] -69.6% | [11] 9.56% | [12] -45.6% | [14] -79.6% | [15] -71.7%
inactive: [3] 116% | [5] 65.5% | [6] 28.4% | [7] 47.7% | [13] 13.3% | [16] 57.9%

Cc1cc(C#Cc2ccccc2)ccc1-n1c(/C=C/c2ccc(F)cc2)nc2ccccc2c1=O
inactive: [1] 25.6% | [2] 90.6% | [3] 106% | [4] 57.6% | [5] 89.9% | [17] 95.2% | [7] 93.3% | [8] 83.3% | [9] 41% | [10] 90.4% | [11] 66.9% | [12] 47.8% | [13] 38.8% | [14] 46% | [15] 86.6% | [16] 62.5%

CCCCn1cnc(-c2cc(-c3ccccc3)cc(C(F)(F)F)c2)n1
inactive: [1] 98.2% | [2] 97.5% | [3] 113% | [4] 106% | [5] 105% | [17] 103% | [6] 103% | [7] 101% | [9] 93.7% | [10] 100% | [11] 105% | [12] 96% | [13] 99.6% | [14] 96.7% | [15] 108% | [16] 101%

CCCCCc1c(C)[nH]c(/C=C2\N=C(c3ccc[nH]3)C=C2CC)c1C
active: [1] -63.7% | [2] -65.2% | [3] -95.5% | [4] -89.8% | [5] -95.5% | [17] -63.3% | [7] -27.5% | [8] -78.8% | [9] -75% | [10] -96.6% | [11] -77.9% | [12] -92.6% | [13] -85.3% | [14] -95.4% | [15] -90.4% | [16] -91.4%

COc1ccc(/C=C/C(=O)c2ccc(NC(=O)CSc3nnc(-c4ccc(OC)cc4)n3-c3ccccc3)cc2)cc1
inactive: [1] 77.5% | [2] 92.2% | [3] 108% | [4] 100% | [5] 100% | [17] 111% | [6] 103% | [7] 91.2% | [9] 92.9% | [10] 99.7% | [11] 98.3% | [12] 102% | [13] 77.1% | [15] 104% | [16] 102%
active: [14] 4.27%

Nc1ncnc2c1N=C(c1ccc(F)cc1)CC(c1sc(Cl)nc1Cl)N2 (stereo not given)
inactive: [1] 76.5% | [2] 87.4% | [3] 99.6% | [4] 97.9% | [5] 95.7% | [17] 93.5% | [6] 101% | [7] 92.5% | [9] 88.3% | [10] 78% | [11] 102% | [12] 101% | [13] 86.6% | [14] 91.1% | [15] 101% | [16] 105%

CCCCC(CCc1ccccn1)C(=O)c1ccccc1 (stereo not given)
inactive: [1] 106% | [2] 112% | [3] 109% | [4] 110% | [5] 110% | [6] 116% | [7] 112% | [9] 100% | [10] 108% | [11] 111% | [12] 112% | [13] 105% | [14] 109% | [15] 111% | [16] 136%

CC1=C(C(=O)Nc2ccc(F)cc2)C(c2ccc(C)cc2)C2=C(CC(C)(C)CC2=O)N1 (stereo not given)
inactive: [1] 99.2% | [2] 98.3% | [3] 93.1% | [5] 100% | [17] 104% | [6] 92.7% | [7] 77.4% | [8] 89.9% | [9] 85.2% | [10] 97.2% | [11] 94.9% | [12] 81.9% | [13] 91.1% | [14] 96.3% | [15] 107% | [16] 102%

CSCCC1NC(=O)C(C(C)=Nc2ccccc2)=C1O (stereo not given)
inactive: [1] 115% | [2] 111% | [3] 120% | [17] 103% | [6] 117% | [7] 105% | [8] 104% | [9] 103% | [10] 105% | [11] 95.4% | [12] 104% | [13] 91.3% | [14] 107% | [15] 113% | [16] 79.3%

Cc1ccc(O)c(Cc2ccccc2)c1
inactive: [2] 102% | [3] 104% | [4] 108% | [5] 110% | [17] 132% | [6] 100% | [7] 91.3% | [8] 99.7% | [9] 101% | [10] 92.4% | [11] 107% | [12] 98.4% | [13] 114% | [14] 98% | [15] 102% | [16] 103%

COc1ccc(C2C=C(c3ccc(Cl)cc3)N=C3SC=CN32)cc1 (stereo not given)
inactive: [1] 94.6% | [2] 104% | [5] 111% | [17] 113% | [6] 132% | [7] 93.1% | [8] 104% | [9] 104% | [10] 90.3% | [11] 107% | [12] 97.7% | [13] 96.1% | [14] 104% | [15] 119% | [16] 112%

COc1ccc(-c2cnc3ccnn3c2-c2cc(OC)c(OC)c(OC)c2)cc1
inactive: [1] 23.9% | [2] 47% | [4] 75.4% | [5] 32% | [17] 62.3% | [7] 16.7% | [8] 27.4% | [9] 22.2% | [10] 66.7% | [12] 16.1% | [13] 25.4% | [14] 27.5% | [15] 80.8% | [16] 16.1%
active: [6] -37.9% | [11] -38.5%

CC(=O)OC1Oc2cc(C)c(C)cc2-c2oc(=O)c(-c3cc4ccccc4oc3=O)cc21 (stereo not given)
inactive: [2] 101% | [3] 97.6% | [4] 97.2% | [17] 73.8% | [7] 423% | [8] 94.7% | [9] 91.9% | [10] 129% | [11] 112% | [12] 133% | [13] 108% | [14] 81.1% | [15] 96.2% | [16] 103%

CCCCCCCCCCCCCCCCCC1=NC(C)(C)CN1C(C)(C)CO
inactive: [7] 15.3% | [10] 64.7%
active: [1] -35.3% | [2] -80.4% | [4] 3.31% | [5] -40% | [17] -83.8% | [6] -1.05% | [8] -7.97% | [9] -19.5% | [11] -68.7% | [12] -100% | [13] -81% | [14] -100% | [15] -100% | [16] -100%

NNC(=O)Cc1ccccc1
inactive: [1] 88.4% | [2] 87.6% | [3] 77.1% | [5] 78.4% | [17] 97.5% | [6] 96% | [7] 95.7% | [8] 72.2% | [9] 85% | [10] 108% | [11] 83.7% | [12] 86.2% | [13] 91.5% | [15] 102% | [16] 80.1%

CC(=O)OC1Oc2cc(C)c(C)cc2-c2oc(=O)c(-c3ccc(F)cc3)cc21 (stereo not given)
inactive: [2] 81.9% | [3] 86.2% | [4] 73.2% | [5] 79.1% | [17] 54.4% | [7] 60.5% | [8] 28.5% | [9] 52.5% | [10] 89.3% | [12] 26.7% | [13] 38.3% | [14] 32.2% | [15] 56.7% | [16] 23.7%
active: [11] -7.18%

O=C(c1ccccc1)N(CCCCl)C(=O)N(CCCCl)C(=O)c1ccccc1
inactive: [1] 88.1% | [2] 97.2% | [3] 87% | [5] 84.5% | [7] 93.9% | [8] 91.1% | [9] 93.1% | [10] 103% | [11] 89.6% | [12] 89.8% | [13] 119% | [14] 90.9% | [15] 95.3% | [16] 88.3%

OC(c1cc2c(Cl)cc(Cl)cc2c2cc(C(F)(F)F)ccc12)C1CCCCN1 (stereo not given)
inactive: [10] 50.4%
active: [1] -44.8% | [2] -61% | [3] -78.5% | [5] -18.3% | [17] -67.9% | [6] -86% | [7] -56.1% | [8] -60.4% | [9] -78.5% | [11] -65.5% | [12] -74.4% | [13] -75.7% | [14] -85.9% | [15] -73.5% | [16] -84.6%

CCOc1cccc(/C=N/NC(=O)Cc2ccc(Nc3ccnc(C(F)(F)F)c3)cc2)c1O
inactive: [2] 16.7% | [4] 22% | [5] 20% | [17] 11.3% | [6] 39.7% | [7] 76.4% | [8] 48% | [9] 15.7% | [10] 40.7% | [11] 40.3% | [12] 21.5% | [14] 20.9% | [15] 37.4% | [16] 30.1%
active: [1] 4.35% | [13] 5.26%
